From PubChem
Most compounds without a hit are left out; they make up all but 1.8% or so of the library.
PrPC TRFRET = cell surface PrPC inhibition, primary TR-FRET screen | P04156 | TR-FRET read-out | inhibition, % at 13.8 µM | 370,000 compounds, 0.43% hits | AID 720596; in the data active = inhibition above about 24%; also: 0% = median of the test wells and 100% = reference compound wells
PfHsp40 rescue = compounds rescuing yeast from Plasmodium falciparum HSP40 toxicity; S. cerevisiae expressing PfHsp40, growth rescue, ATP luminescence; AID 504582; growth rescue, % at 12.5 µM; 340,000 compounds, 0.68% hits; in the data active = growth rescue above about 28%, passing the limit was not always enough; inconclusive = no clear call, values can overlap the other calls;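 also: yeast W303a lacking pdr1 and pdr3 grown in galactose medium; growth measured after three days at 30 °C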
PriA SSB inh = inhibitors of Klebsiella pneumoniae PriA binding to SSB C-terminal tail; AlphaScreen SSBct-PriA binding, biotinylated peptide; inhibition, % at 33 µM; 430,000 compounds, 0.6% hits; AID 1272365; in the data active = inhibition mostly above about 37%, no sharp cut-off; inactive = mostly below about 20%;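 also: plate controls were negative control peptide for no effect and reference peptide for full effect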
PrP UTR inh = inhibition of PrP 5' UTR reporter expression; cell-based PrP 5' UTR mRNA reporter, plate reader; inhibition, % (no concentration beside the values); 340,000 compounds, 0.35% hits; AID 488862; in the data active = inhibition above about 52%; also: 0 = median of the neutral control wells
MazF activator = MazEF (E. coli) toxin RNase activation. P0AE70. FAM/BHQ RNA-DNA oligo cleavage fluorescence, 5 h. activation, % at 20 µM. 350,000 compounds, 0.32% hits. AID 504720; in the data active = activation above about 50%
Target sequence (P0AE70 whole entry, looked up): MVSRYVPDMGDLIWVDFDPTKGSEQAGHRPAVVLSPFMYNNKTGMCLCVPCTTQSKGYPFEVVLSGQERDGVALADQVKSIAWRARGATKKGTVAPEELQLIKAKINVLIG
* = called active by the depositor; i = inactive; ? = inconclusive; . = no result given.

SMILES	PrPC TRFRET	PfHsp40 rescue	PriA SSB inh	PrP UTR inh	MazF activator
CCc1ccc(OCC(=O)c2c(O)c3ccccc3oc2=O)cc1	2	0	10	-26	-7
CN(C(=O)COC(=O)c1ccc([N+](=O)[O-])cc1N)c1ccccc1	-10	-1	9	-24	70*
O=C1COc2ccc(S(=O)(=O)Nc3cccc(Cl)c3)cc2N1	3	0	3	-6	7
Cc1ccc(S(=O)(=O)Nc2c(S(=O)(=O)c3ccc(C)cc3)c3nc4ccccc4nc3n2CCC(C)C)cc1	.	.	63*	.	.
O=S(=O)(NC(=NC1CCCCC1)c1ccccc1F)c1ccccc1	-3	0	3	-23	14
Cc1ccc(/C=N/n2cnc3sc4c(c3c2=O)CCCC4)o1	4	0	.	-26	1
CC(=O)Nc1cccc(C(=O)Nc2nc(-c3ccccn3)cs2)c1	.	.	67*	.	.
CC(=NNc1nc2ccccc2[nH]1)c1ccc(N2CCOCC2)cc1	.	.	54*	.	.
O=C1C(Cl)=C(NCCc2ccccc2)C(=O)N1CCc1ccccc1	-2	1	-17	-41	70*
c1ccc(-c2nc(N3CCCCCC3)c3ccccc3n2)nc1	2	-1	87*	-11	10
CC(CC(=O)N(C(C)C)C(C)C)=NNC(=O)COc1ccc(Br)cc1Br	.	.	5	.	.
Cc1ccc(C(C)(C)C)cc1S(=O)(=O)Nc1ncnc2sccc12	1	251*	-6	-14	-1
CCOC(=O)C1CCN(C(=O)COC(=O)CCOc2ccc(C)cc2)CC1	-3	-1	-5	-16	1
O=C(Cn1c(=O)oc2cc(S(=O)(=O)N3CCCC3)ccc21)NC1CCCCC1	-2	2	-13	6	-10
CC(C)c1ccc(OCC(=O)N(Cc2ccsc2)CC(F)(F)F)cc1	.	.	-42	.	.
CCN1CCSc2ccc(C(=O)NCc3cc(Br)ccc3OC)cc21	11	-1	9	-8	0
COc1ccc(NC(=O)c2ccccc2NS(=O)(=O)c2ccc(C)cc2)c([N+](=O)[O-])c1	12	0	53*	-13	-2
COc1ccc(C(=O)NNC(=S)NC(=O)/C=C/c2cccs2)cc1	6	74*	-18	6	-10
COc1ccc(CC(=O)Nc2ccc(S(=O)(=O)N3CCN(C)CC3)cc2)cc1	1	0	-13	-7	8
O=C(CSc1nc2cc(Cl)ccc2o1)NC1CC1	-3	0	-8	-9	7
CCCCCCC[C@@H](C/C=C/CCC(=O)O)OC	-1	0	0	-20	-10
COCCN1C(=O)/C(=C/c2ccc(N3CCCC3)cc2)SC1=S	6	0	-1	-18	318*
COc1ccc2c(c1)C(=NN)c1cc(OC)ccc1-2	-13	0	47*	-35	0
O=C1CCCc2c1ccc1ccccc21	-8	29*	-11	-19	0
COc1ccc(Oc2cn[nH]c2-c2ccc(O)cc2O)cc1	1	2	3	-9	12
SMILES	PrPC TRFRET	PfHsp40 rescue	PriA SSB inh	PrP UTR inh	MazF activator
COC(=O)Cn1c2nc3ccccc3nc2c2cccc(C)c21	-8	-2	-21	-6	-2
COc1ccc(OCC(O)Cn2cnc(-c3ccc(Br)cc3)c2)cc1 (stereo not given)	-3	5	11	-20	-1
Cc1ccc(NC(=O)CSc2n[nH]c(-c3ccccn3)n2)cc1	5	0	97*	-3	-1
Oc1c(C(c2ccc(C(F)(F)F)cc2)N2CCOCC2)ccc2cccnc12 (stereo not given)	.	.	39	.	.
O=C1c2cc(Br)ccc2N(Cc2ccc(Br)cc2)S(=O)(=O)C1c1cc(Cl)c(Cl)cc1[N+](=O)[O-] (stereo not given)	.	143*	28	-6	-8
Cc1ccc(NC(=O)c2ccc(NCc3ccco3)c([N+](=O)[O-])c2)cc1Cl	1	-1	4	-40	334*
Cc1ccc(NC2=CC(=O)C(=O)c3ccccc32)c(C)c1	-1	?	19	-10	8
CCOC(=O)c1c(NC(=O)CN2C(=O)C(C)SC(C)C2=O)sc2c1CCCCC2 (stereo not given)	.	.	-7	.	.
Cc1ccccc1/C=C/C12NC(=O)CN1c1ccccc1C2(C)C (stereo not given)	2	1	-1	-28	3
OCCCNc1nc(-c2ccc(Cl)cc2)nnc1-c1ccc(Br)cc1	7	28*	7	-21	9
CN(C)c1ccc2nc3ccc(=[N+](C)C)cc-3sc2c1	-24	0	1	-51	-4
CS(=O)(=O)c1ccc(NC(=S)N2CCc3ccccc32)cc1	.	.	1	.	.
CCN(CC)c1ccc(C(=C2C=CC(=[N+](CC)CC)C=C2)c2ccc(S(=O)(=O)O)cc2S(=O)(=O)[O-])cc1	-123	-1	82*	-1	2
Cc1ccc2nc3c(c(C(=O)OC4CCOC4=O)c2c1)CCCC3 (stereo not given)	6	-1	8	-7	1
Ic1ccc(Cn2c(-c3ccc(I)o3)nc3ccccc32)o1	.	.	1	.	.
COc1ccc(-c2nc3cc(C)ccn3c2NCc2ccc3c(c2)OCO3)cc1	0	-1	54*	2	1
COc1ccc(C(=O)CN2CCCCC2)cc1	-7	0	47*	-39	-4
O=C(O)C1CCCCC1C(=O)Nc1ccc(S(=O)(=O)N2CCCC2)cc1 (stereo not given)	4	116*	-15	-9	-3
CC(C)NC(=O)c1ccccc1NC(=O)CCS(=O)(=O)Cc1ccccc1	-7	0	-4	-25	-2
COc1cc(SC)ccc1C(=O)N1CC(C)OC(C)C1 (stereo not given)	-4	-1	-12	-27	-2
O=C(O)c1ccc(N/N=C/C=C/c2ccccc2)cc1	-2	458*	i	-60	4
CC1=CC(=C2N=C(c3ccccc3)OC2=O)C=C(C)O1	-5	-2	-9	-44	306*
O=C1/C(=N\S(=O)(=O)c2cccs2)C([n+]2cccc(Cc3ccccc3)c2)=C([O-])c2ccccc21	.	0	.	-9	271*
CN(Cc1ccccc1)c1oc(COc2ccc(F)cc2)nc1C#N	.	.	64*	.	.
COc1ccccc1-c1nnc2ccc(OCCNC(=O)Cc3ccc(F)cc3)nn12	.	.	-10	.	.
SMILES	PrPC TRFRET	PfHsp40 rescue	PriA SSB inh	PrP UTR inh	MazF activator
CCOC(=O)C1CCCN(CC(O)=C(C#N)c2nc(-c3ccc(Cl)cc3)cs2)C1 (stereo not given)	.	.	6	.	.
CSc1ccc(S(=O)(=O)N2CCC(C(=O)NC3CC3)CC2)cc1	1	-1	3	1	7
CN(C(=O)CCc1ccccc1F)C1CCCN(Cc2ccccc2F)C1 (stereo not given)	5	-1	-9	-7	-1
Cc1ccc(C(=O)N(C)[C@H]2C[C@H]3c4[nH]c5c(-c6ccc7c(c6)OCO7)cccc5c4CCN3C[C@H]2[C@H](C)O)cc1	7	.	.	.	.
O=C(Nc1nc(C(=O)NCc2ccnc(N3CCOCC3)c2)co1)c1ccncc1	.	.	-22	.	.
COc1ccc(CN(C)C(=O)c2cccc(Oc3ccccc3)c2)c(OC)c1OC	-1	4	1	-9	55*
COc1ccc(C(=O)N/N=C\c2coc3ccc(C)cc3c2=O)cc1	-2	0	.	-10	75*
O=C(NCc1ccccn1)C1(c2cccs2)CCCC1	.	.	-6	.	.
CNc1nc(-c2c[nH]c3ccccc23)cs1	3	16	52*	-28	-10
